# Experimental data from PubChem BioAssay (Tox21).
# Results filed as inconclusive are left out. Entries that show only a call come without a potency. Active and inactive are the calls of the source. Unless noted, the call rests on the fitted dose curve; in most records, active means well fitted curve in the direction sought with a large enough effect in the repeat runs; inconclusive means weak or mixed curves; inactive means no such curve, though single readings can be large; an effect the other way counts as inactive or inconclusive.
# Legend:
# [1] = qHTS assay for small molecules that induce genotoxicity in human embryonic kidney cells expressing luciferase-tagged ATAD5 (AID 651632); further: nearly all actives have a fitted effect of over 15% in size
# Method in brief: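 Reporter cells (HEK293T) express luciferase-tagged ATAD5, a protein that accumulates after DNA damage. Treat 16 hr at 37C/5% CO2, add Amplite, wait 30 min at RT, and read luminescence.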
# [2] = qHTS assay for small molecules that induce genotoxicity in human embryonic kidney cells expressing luciferase-tagged ATAD5 - cell viability (AID 651634; calls by dose curve; further: nearly all actives have a fitted effect of over 25% in size; further: potency means the concentration at half of the fitted maximal effect)
# Method in brief: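 Seeding of 2,000 HEK293T ATAD5-luciferase cells per well preceded pin-tool compound transfer. Plates sat 15.5 hr at 37C under 5% CO2, then fluorescence was read after 30 min with CellTiter-Fluor.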
# [3] = qHTS assay for small molecule disruptors of the mitochondrial membrane potential (AID 720635); further: potency means the concentration at half of the fitted maximal effect
# Method in brief: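 HepG2 cells exposed to compound 1 hr at 37C, then Mito-MPS dye 30 min. Ratio read of aggregate (540/590 nm) versus monomer (490/535 nm) fluorescence.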
# [4] = qHTS assay to test for compound auto fluorescence at 590 nm (red) in HepG2 cells (AID 720674)
# Method in brief: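 Fluorescence at 590 nm emission following 540 nm excitation was recorded from HepG2 wells one hour after compound transfer, with DMSO-only wells as vehicle and Rose Bengal sodium equivalency as the scale.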
# [5] = qHTS assay to test for compound auto fluorescence at 535 nm (green) in HepG2 cells (AID 720675)
# [6] = qHTS assay to test for compound auto fluorescence at 460 nm (blue) in HEK293 cells (AID 720678)
# Method in brief: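 Cells were seeded and left to adhere for 4-5 hr at 37C. Compounds were then pin-transferred. After an overnight incubation at 37C under 5% CO2, intrinsic fluorescence at 405/460 nm was measured and referenced to triamterene.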
# [7] = qHTS assay to test for compound auto fluorescence at 590 nm (red) in HEK293 cells (AID 720679)
# Method in brief: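 Each well held 2,000 HEK293 cells in medium containing 10% dialyzed FBS. Following 4-5 hr attachment at 37C, 23 nL test compound or DMSO was added; plates sat overnight, and red fluorescence (540/590nm) was recorded.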
# [8] = qHTS assay to test for compound auto fluorescence at 535 nm (green) in HEK293 cells (AID 720680)
# [9] = qHTS assay to test for compound auto fluorescence at 460 nm (blue) in HEK293 cell free culture (AID 720681)
# Method in brief: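 Compounds were added to cell-free DMEM with 10% FBS and fluorescence read directly. The blue channel used 405 nm excitation and 460 nm emission, with triamterene as the reference fluorophore.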
# [10] = qHTS assay to test for compound auto fluorescence at 535 nm (green) in HEK293 cell free culture (AID 720682)
# Method in brief: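 Each library compound, or DMSO control, is added by pintool to medium alone, comprising DMEM and 10% FBS. Emission at 535 nm following 485 nm excitation is quantified against fluorescein.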
# [11] = qHTS assay to test for compound auto fluorescence at 590 nm (red) in HEK293 cell free culture (AID 720683)
# Method in brief: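 Cell-free wells of DMEM with 10% FBS received compound, and intrinsic fluorescence was read at excitation/emission 540/590 nm. Values expressed as equivalence to Rose Bengal sodium.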
# [12] = qHTS assay to test for compound auto fluorescence at 590 nm (red) in HepG2 cell free culture (AID 720684)
# Method in brief: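 Compound was pinned into wells holding MEM with 10% FBS and no cells, and red fluorescence was read at Ex/Em 540/590 nm. Signal is expressed as auto fluorescence equivalency relative to Rose Bengal sodium.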
# [13] = qHTS assay to test for compound auto fluorescence at 460 nm (blue) in HepG2 cell free culture (AID 720685)
# Method in brief: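 Compound (23 nL) or DMSO pinned into cell-free MEM with 10% FBS; blue fluorescence read at 405/460 nm excitation/emission, expressed as auto-fluorescence equivalency to triamterene.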
# [14] = qHTS assay to test for compound auto fluorescence at 535 nm (green) in HepG2 cell free culture (AID 720686)
# [15] = qHTS assay to test for compound auto fluorescence at 460 nm (blue) in HepG2 cells (AID 720687)
# Method in brief: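 HepG2 cells in MEM with 10% FBS, attached overnight at 37 C, were exposed to compound or DMSO for 1 hr at 37 C, 5% CO2. Blue fluorescence was read at 405/460 nm, with triamterene as reference fluorophore.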
# [16] = target: Glucocorticoid receptor (Homo sapiens) (UniProt P04150); experiment: qHTS assay to identify small molecule agonists of the glucocorticoid receptor (GR) signaling pathway (AID 720691; active means well fitted activation curve with a large enough effect in the signal ratio in the repeat runs, not every such curve was filed as active; the % refers to the signal ratio); settings: GR-bla HeLa, beta-lactamase reporter ratio, 18 h; activation: at 62.4 µM (top of the series)
# Method in brief: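 Reporter read-out: fluorescence intensity following 2 h room-temperature LiveBLAzer B/G FRET substrate loading. Prior step: GR-bla HeLa cells held 4 h, then treated 18 h at 37 C.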
# [17] = qHTS assay for small molecule disruptors of the mitochondrial membrane potential - cell viability (AID 720634; calls by dose curve; further: nearly all actives have a fitted effect of over 20% in size; further: potency means the concentration at half of the fitted maximal effect)
# Method in brief: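 Measuring cytotoxicity alongside mitochondrial potential, the screen quantified ATP by luminescence in HepG2 cells after 1 hr compound incubation and a 30 min room-temperature CellTiter-Glo step.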
# [18] = qHTS assay for small molecule agonists of the p53 signaling pathway - cell viability (AID 651633; calls by dose curve; further: nearly all actives have a fitted effect of over 30% in size; further: potency means the concentration at half of the fitted maximal effect)
# Method in brief: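 p53RE-bla cells were treated with compound for 16 hours at 37 C. Cytotoxicity was then measured as CellTiter-Glo luminescence after 30 min at room temperature.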
# [19] = target: Glucocorticoid receptor (Homo sapiens) (UniProt P04150); experiment: qHTS assay to identify small molecule antagonists of the glucocorticoid receptor (GR) signaling pathway (AID 720692; active means well fitted inhibition curve with a large enough effect in the signal ratio in the repeat runs, not every such curve was filed as active; the % refers to the signal ratio; further: potency means the concentration at half of the fitted maximal effect)
# Method in brief: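 Dexamethasone (5 nM final) stimulated a stably integrated GRE-beta-lactamase reporter in HeLa cells during 18 h co-incubation with compounds; signal was quantified as fluorescence intensity of B/G FRET substrate after 2 h.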
# Sequence of Glucocorticoid receptor (Homo sapiens) (P04150 whole entry, looked up): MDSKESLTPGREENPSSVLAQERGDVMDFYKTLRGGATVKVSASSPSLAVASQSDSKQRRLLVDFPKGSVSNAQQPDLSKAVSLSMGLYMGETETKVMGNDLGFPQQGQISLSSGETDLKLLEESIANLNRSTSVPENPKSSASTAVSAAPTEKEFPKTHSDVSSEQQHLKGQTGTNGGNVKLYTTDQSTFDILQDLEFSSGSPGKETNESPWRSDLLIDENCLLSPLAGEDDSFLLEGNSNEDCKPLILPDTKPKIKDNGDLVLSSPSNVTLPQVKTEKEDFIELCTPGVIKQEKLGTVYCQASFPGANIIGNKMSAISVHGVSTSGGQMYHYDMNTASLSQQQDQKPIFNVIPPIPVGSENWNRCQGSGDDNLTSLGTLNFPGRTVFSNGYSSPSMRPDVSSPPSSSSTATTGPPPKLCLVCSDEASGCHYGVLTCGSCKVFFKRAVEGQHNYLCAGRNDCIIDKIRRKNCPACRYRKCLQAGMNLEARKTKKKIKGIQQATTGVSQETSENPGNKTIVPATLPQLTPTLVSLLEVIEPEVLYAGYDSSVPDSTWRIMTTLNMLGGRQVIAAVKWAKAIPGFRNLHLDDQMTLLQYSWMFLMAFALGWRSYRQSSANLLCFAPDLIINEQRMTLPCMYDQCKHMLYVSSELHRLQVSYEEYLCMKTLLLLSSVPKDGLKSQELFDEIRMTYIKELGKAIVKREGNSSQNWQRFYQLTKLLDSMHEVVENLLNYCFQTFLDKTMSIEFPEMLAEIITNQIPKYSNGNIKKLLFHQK
SMILES,Potency [1],Potency [2],Potency [3],Potency [4],Potency [5],Potency [6],Potency [7],Potency [8],Potency [9],Potency [10],Potency [11],Potency [12],outcome [13],Potency [14],outcome [15],Potency [16],Potency [17],Potency [18],Potency [19]
CC(=O)O[C@H]1CC[C@@]2(C)C(=CC[C@H]3[C@@H]4CC[C@H](C(C)=O)[C@@]4(C)CC[C@@H]32)C1,inactive,inactive,inactive,inactive,inactive,inactive,inactive,inactive,inactive,inactive,inactive,inactive,inactive,inactive,inactive,inactive,–,–,–
C=CC[C@@H]1/C=C(\C)C[C@H](C)C[C@H](OC)[C@H]2O[C@@](O)(C(=O)C(=O)N3CCCC[C@H]3C(=O)O[C@H](/C(C)=C/[C@@H]3CC[C@@H](O)[C@H](OC)C3)[C@H](C)[C@@H](O)CC1=O)[C@H](C)C[C@@H]2OC,inactive,–,–,inactive,inactive,inactive,inactive,inactive,inactive,inactive,inactive,inactive,inactive,inactive,inactive,inactive,inactive,–,–
CC(=O)Oc1cc(C)c(OC(C)=O)c2ccccc12,inactive,inactive,–,inactive,inactive,inactive,inactive,–,inactive,inactive,inactive,inactive,inactive,inactive,inactive,inactive,inactive,–,–
CC(C)(C)c1ccc(CN2CCN(C(c3ccccc3)c3ccc(Cl)cc3)CC2)cc1 (configuration not stated),inactive,–,–,inactive,inactive,inactive,inactive,inactive,inactive,inactive,inactive,inactive,inactive,inactive,inactive,inactive,inactive,–,–
Cc1ccccc1CNc1ncnc2c1ncn2[C@@H]1O[C@H](CO)[C@@H](O)[C@H]1O,–,inactive,inactive,inactive,inactive,inactive,inactive,inactive,inactive,inactive,inactive,inactive,inactive,inactive,inactive,inactive,inactive,inactive,–
Nc1nc(=O)n([C@@H]2CS[C@H](CO)O2)cc1F,–,inactive,inactive,inactive,inactive,inactive,inactive,inactive,inactive,inactive,inactive,inactive,inactive,inactive,inactive,inactive,inactive,inactive,inactive
O=C(O)C1CCCN1 (configuration not stated),–,inactive,inactive,inactive,inactive,inactive,inactive,inactive,–,inactive,inactive,inactive,inactive,inactive,inactive,inactive,inactive,inactive,inactive
CC(=O)O[C@H]1CC[C@@]2(C)C(=CC[C@@H]3[C@@H]2CC[C@]2(C)C(c4cccnc4)=CC[C@@H]32)C1,inactive,–,–,inactive,inactive,inactive,inactive,inactive,inactive,inactive,inactive,inactive,inactive,inactive,inactive,inactive,inactive,–,–
C[C@H]1[C@@H](OC(=O)CCC(=O)O)O[C@@H]2OC3(C)CC[C@H]4[C@H](C)CC[C@@H]1[C@@]24OO3,–,2.37 µM (active),–,inactive,inactive,inactive,inactive,inactive,inactive,inactive,inactive,inactive,inactive,inactive,inactive,inactive,inactive,inactive,–
CCCCCCCCCCCCCCCC(=O)OCC(COC(=O)CCCCCCCCCCCCCCC)OC(=O)CCCCCCCCCCCCCCC,inactive,inactive,inactive,inactive,inactive,inactive,inactive,inactive,–,inactive,–,inactive,inactive,inactive,inactive,inactive,–,–,inactive
COC(=O)C1=C(C#N)NC(C)=C(C(=O)OC(C)C)C1c1cccc([N+](=O)[O-])c1 (configuration not stated),inactive,–,19.7 µM (active),inactive,inactive,inactive,inactive,inactive,inactive,inactive,–,inactive,inactive,inactive,inactive,–,11.9 µM (active),–,19 µM (active)
Cc1cc(Nc2ccccc2C(=O)O)ccc1Cl,–,inactive,11.9 µM (active),inactive,inactive,inactive,inactive,inactive,inactive,inactive,inactive,inactive,inactive,inactive,inactive,inactive,inactive,7.5 µM (active),inactive
CN(C)CCOc1ccccc1Cc1ccccc1 (tested in a mixture with another compound),–,inactive,–,inactive,inactive,inactive,inactive,inactive,inactive,inactive,inactive,inactive,inactive,inactive,inactive,–,inactive,inactive,–
